dFosB act – activators of mouse delta FosB homodimer | actives 0.99% (n = 340,000) | P13346 | AID 493131 | activation, % at 25 µM | purified delta FosB, TAMRA-CDK5 oligo fluorescence polarization; percent of positive-control signal above neutral wells;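 active means mean activation above about 17%, with every replicate also reaching it, limit read from the data, passing the limit was not always enough; inconclusive means only one of the two conditions met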
Target sequence (P13346 whole entry, looked up): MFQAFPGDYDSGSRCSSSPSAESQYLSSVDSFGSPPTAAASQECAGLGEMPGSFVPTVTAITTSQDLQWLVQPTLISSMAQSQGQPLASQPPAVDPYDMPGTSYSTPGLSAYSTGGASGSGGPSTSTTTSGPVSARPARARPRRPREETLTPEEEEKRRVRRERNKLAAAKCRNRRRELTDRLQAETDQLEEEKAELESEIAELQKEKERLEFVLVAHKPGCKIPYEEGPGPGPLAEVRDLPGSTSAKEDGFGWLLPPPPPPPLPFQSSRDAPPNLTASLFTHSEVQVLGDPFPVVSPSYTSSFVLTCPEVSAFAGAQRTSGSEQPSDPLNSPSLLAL
Neddylation inh – blocks human cullin neddylation | TR-FRET cullin neddylation, biochemical | inhibition, % at 25 µM | actives 0.58% (n = 360,000) | AID 651699; in the data active means inhibition above about 36%
INS-1E GSIS act – GLuc luminescence reporter in INS-1E cells, primary screen for activators of glucose-dependent secretion of insulin | INS-1E GLuc reporter insulin secretion, 2-3 h | activation, % at 16.6 µM | actives 0.61% (n = 370,000) | AID 743287;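 active means lowest replicate activation of at least 40%, so every replicate reaches that level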;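 further: 0% = median of neutral control wells and 100% = median of IBMX positive control wells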
Vif imaging – HIV Vif inhibition; actives 0.35% (n = 340,000); inhibition, % at 7.49 µM; AID 602346; HEK293T cells, Vif self-association by quenched fluorescence, imaging, 24 h; in the data active means inhibition above about 50%, passing the limit was not always enough; inconclusive means no clear call, values can overlap the other calls; inactive means below about 31%
A1 inh – inhibitors of the anti-apoptotic protein A1, read as caspase activation. MEF A1-2A-BIM cells, Caspase-Glo 3/7 luminescence, 3 h; percent of clofoctol response, vehicle zero. AID 2462. actives 0.066% (n = 330,000). caspase activation, % (test concentration not listed);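 active means over half of replicate activation scores above 10%, or exactly half above 10 with the replicate mean above 10; inconclusive means replicate mean below 10 yet half the replicates above 10; inactive means over half of replicates below 10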
The depositor's hits bear a star; ? = inconclusive; . = no result given. The list is not random: actives were taken first. Their share in the collection is about 1.9%.

SMILES	dFosB act	Neddylation inh	INS-1E GSIS act	Vif imaging	A1 inh
COc1ccc(CN(C)C[C@@H]2OCCCC[C@@H](C)Oc3ccc(NC(=O)Nc4c(C)noc4C)cc3C(=O)N([C@H](C)CO)C[C@@H]2C)cc1	.	.	2	.	.
COc1ccc(CCn2nnc(-c3ccc(NC(C)=O)c(Cl)c3)n2)cc1	33*	-5	81*	1	0
C[C@H]1CN([C@@H](C)CO)C(=O)c2ccccc2-c2ccccc2CO[C@H]1CN(C)Cc1ccc(C(F)(F)F)cc1	.	.	-27	.	.
CC1CCN(C(=O)c2cccc(S(=O)(=O)N3CCN(c4ccccc4)CC3)c2)CC1	-4	9	42*	8	0
COc1ccc(CCNC(=O)CSC(=O)c2ccccc2)cc1OC	-3	2	46*	-4	0
COc1cc(CNC(C)(C)CO)cc(Br)c1OCc1ccccc1	-8	5	0	56*	1
C[C@@H]1CN([C@H](C)CO)C(=O)c2cc(NS(C)(=O)=O)ccc2O[C@@H](C)CCCCO[C@@H]1CN(C)C	.	.	13	.	.
Cc1ccc(-c2nnc(N3CCN(CCO)CC3)c3ccccc23)cc1	-15	-2	14	7	0
COc1cccc(C=C2SC(=S)N(Cc3ccco3)C2=O)c1OC	.	.	4	.	.
COC(=O)C1=C(C)N(Cc2ccc(C(F)(F)F)cc2)C(=NCc2ccccc2)NC1c1ccccc1 (stereo unspecified)	.	.	949*	.	.
NC(=O)c1nsc(C(=O)N(c2ccc(F)cc2)C(C(=O)NCC2CCCO2)c2ccc3ncccc3c2)c1N (stereo unspecified)	-22	.	-8	3	0
Cc1cccc(NC(=O)Cn2cnc3c(cnn3-c3ccc(F)cc3)c2=O)c1C	49*	16	0	.	0
Cc1ccc(C(=O)c2c3ccccc3[n+]([O-])n2CCO)cc1	2	-31	48*	-2	1
CN1CCN(CCCNC(=O)c2ccc(/C=C3\Sc4ccccc4N(Cc4ccccc4F)C3=O)cc2)CC1	-21	26	120*	-11	.
O=C(C[C@@H]1C[C@@H]2c3cc(NC(=O)CC4CC4)ccc3O[C@@H]2[C@@H](CO)O1)NCc1ccccn1	.	.	16	.	.
O=C(C[C@H]1C[C@H]2c3cc(NC(=O)Nc4ccccc4)ccc3O[C@H]2[C@H](CO)O1)NC1CCCCC1	.	.	2	.	.
COc1ccc2c3c(n(C)c2c1)[C@H](CO)N(Cc1ccccc1F)CC31CN(CC2CC2)C1	.	.	5	.	.
C[C@H]1CCCCO[C@@H](CN(C)C(=O)NC2CCCCC2)[C@@H](C)CN([C@@H](C)CO)C(=O)c2cc(NC(=O)CCC(F)(F)F)ccc2O1	.	.	-18	.	.
C=CCN1C(=O)c2n[nH]c(COC)c2C1c1ccc(F)cc1 (stereo unspecified)	.	.	65*	.	.
COc1ccccc1C1c2[nH]c3ccccc3c2C[C@H]2C(=O)N(C3CCN(Cc4ccccc4)CC3)CC(=O)N12 (stereo partly specified)	38*	1	-19	-1	1
O=C(CCl)N=c1sccn1Cc1ccccc1Cl	1	4	61*	1	4
C[C@@H]1CN([C@@H](C)CO)C(=O)c2cccc(NC(=O)CCCCCC(=O)Nc3ccccc3N)c2O[C@@H]1CN(C)S(=O)(=O)c1ccccc1	.	.	1	.	.
Cc1ccc(C(=O)O)cc1-c1ccc(/C=C2/NC(=O)N(c3ccccc3)C2=O)o1	-10	47*	.	3	0
CN1C(=O)c2cc(NC(=O)c3cnccn3)ccc2OC[C@H]2O[C@H](CC(=O)NCC3CC3)CC[C@@H]21	.	.	13	.	.
CCCCn1c(=O)n(C)c(=O)c2c3c(sc21)COC(C)(C)C3	-12	7	45*	-5	1
SMILES	dFosB act	Neddylation inh	INS-1E GSIS act	Vif imaging	A1 inh
CN1C(=O)c2cc(NC(=O)Nc3ccccc3)ccc2OC[C@H]2O[C@@H](CC(=O)NC3CCC3)CC[C@H]21	.	.	-10	.	.
Cc1ccc(C(=O)OCC(=O)Nc2ccc(N(C)C)cc2)cc1NC(=O)c1ccco1	-14	-1	.	10	-1
C[C@H](CO)N1C[C@H](C)[C@H](CN(C)S(=O)(=O)c2ccc(C#N)cc2)Oc2ncc(C#Cc3ccc(C(F)(F)F)cc3)cc2C1=O	.	.	-23	.	.
Cc1cc2c(=Cc3ccc(N(C)C)cc3)c3ccccc3n2[n+]1C	100*	-206	-66	-24	.
COc1cc(OC)c(-c2c3cc(O)c(=O)cc-3oc3cc(O)c(O)cc23)cc1OC	22*	-36	-22	0	0
O=C(C[C@@H]1C=C[C@H](NC(=O)c2ccc3c(c2)OCO3)[C@@H](CO)O1)NCc1ccc(Cl)cc1	.	.	6	.	.
Cn1cc(/C=N/NC(=O)c2cc3cc(Br)ccc3o2)c2ccccc21	.	37	2	4	0
Cc1cc(C)cc(N(C(=O)c2snc(C(N)=O)c2N)C(C(=O)NCC2CCCO2)c2ccc(C)o2)c1 (stereo unspecified)	-22	.	-14	-9	0
CCCCCCCOC(=O)C[N+](C)(C)CCOC1CC2CCC1(C)C2(C)C (stereo unspecified)	0	-6	433*	-5	.
Cc1cccc(CSc2nnnn2-c2ccccc2)c1	4	-2	-16	0	0
CC[C@@H]1C/C=C\C[C@@H](c2ccc(F)cc2)NC(=O)CCC(=O)N1	.	.	-6	.	.
CC1=CC(c2ccccc2)n2nc(NC(=O)CCC(=O)O)nc2N1 (stereo unspecified)	-6	.	65*	4	0
O=C(COC(=O)c1cccc([N+](=O)[O-])c1)NCc1cccs1	4	-24	-3	-7	-1
Cc1ccc(-c2ccc3c(c2)O[C@@H](CN(C)C(=O)C2CCCCC2)[C@@H](C)CN([C@H](C)CO)S3(=O)=O)cc1	.	.	-10	.	.
O=C1c2cccc3cccc(c23)C(=O)N1CCN1CCN(CC(O)COCc2ccc(Cl)cc2)CC1 (stereo unspecified)	13	-28	-28	-12	0
COc1ccc(-c2ccc(C(=O)Nc3cccc(C(C)=O)c3)c3occc23)c(C)c1	.	-8	13	-17	.
COCCNCC(=O)Nc1nc(C)cs1	-4	8	3	59*	.
OCCN1CCN(CC/C=C2/c3ccccc3Sc3ccc(Cl)cc32)CC1	17*	-4	.	-8	1
Cc1ccc(S(=O)(=O)N(C)C[C@@H]2Oc3ccc(NC(=O)CCCCCC(=O)Nc4ccccc4N)cc3C(=O)N([C@H](C)CO)C[C@H]2C)cc1	.	.	8	.	.
COc1cc(C2C3=C(Nc4ncnn42)c2ccccc2CC3)cc(OC)c1OC (stereo unspecified)	-7	14	.	31	0
COc1ccc(C2=Nn3c(nnc3-c3ccccc3OC)SC2)cc1OCC1CC1	-9	-3	50*	-4	0
O=[N+]([O-])c1ccc(/C=N/n2c(-c3ccccc3)n[nH]c2=S)cc1	-1	-32	43*	-4	0
CCNC(=O)Nc1ccc2c(c1)C(=O)N(C)[C@@H]1CC[C@H](CC(=O)N[C@@H](C)c3ccccc3)O[C@H]1CO2	.	.	3	.	.
CCCc1nnc2n1N=C(c1ccc(OC)c(OC)c1)CS2	-7	-7	106*	57*	1
COc1ccc(CNC2CCCCC2C)c(OC)c1 (stereo unspecified)	-3	43*	7	0	1
N#CC1=C(N)N2C(=C(C#N)C1c1ccc(Br)cc1)Nc1ccccc12 (stereo unspecified)	.	.	5	.	0
S=C(Nc1ccccc1)N1CCn2c(nc3ccccc32)C1	-2	1	-1	58*	1
